From PubChem BioAssay come the findings set out here.

Results filed as inconclusive are left out. The source made the active and inactive calls.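 The calls were made as follows, unless noted: active = normalized viability below 100% at a tested concentration; inactive = the rest.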

A short description of assay [1]: viability loss in pontine glioma line – cell-based, SU-DIPG-XVII, MIPE5.0, CellTiter-Glo, qHTS, dose response (AID 1347060; cut-off not given, nearly all actives have AC50 up to about 26 µM;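 also: cells exposed to compound for 48 hours before viability readout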). Particulars: CellTiter-Glo ATP luminescence.
Assay [2] is described as follows: viability loss in pontine glioma line – cell-based, SU-DIPG-IV, MIPE4.0, CellTiter-Glo, qHTS, dose response (AID 1347063; cut-off not given, nearly all actives have AC50 up to about 30 µM;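 also: compound exposure lasted 48 hours before the viability readout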). Particulars: CellTiter-Glo ATP luminescence.
Assay [3] can be described thus: viability loss in pontine glioma line – cell-based, SU-DIPG-XIII, MIPE5.0, CellTiter-Glo, qHTS, dose response (AID 1347064; cut-off not given, nearly all actives have AC50 up to about 23 µM;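 also: cells exposed to compound for 48 hours before the viability read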). Particulars: CellTiter-Glo ATP luminescence.
Assay [4] is described as follows: viability loss in pontine glioma line – cell-based, SU-DIPG-XXV, MIPE5.0, CellTiter-Glo, qHTS, dose response (AID 1347065; cut-off not given, nearly all actives have AC50 up to about 26 µM;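 also: cells exposed to compound for 48 hours before ATP readout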). The conditions noted are these: CellTiter-Glo ATP luminescence.
Assay [5] can be described thus: growth inhibition of DIPG cells – cell-based, MIPE4.0 library, CellTiter-Glo luminescence, qHTS (AID 1347066; cut-off not given, nearly all actives have AC50 up to about 30 µM;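 also: cells exposed to compound for 48 hours before readout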). Particulars: SU-DIPG-VI viability, CellTiter-Glo ATP luminescence.
A short description of assay [6]: JHH-DIPG-1 glioma cell viability, MIPE5.0 library, CellTiter-Glo luminescence, qHTS (AID 1347067; cut-off not given, nearly all actives have AC50 up to about 26 µM;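 also: cells exposed to compound for 48 hours before readout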). The conditions noted are these: JHH-DIPG-1 glioma viability, CellTiter-Glo ATP luminescence.
Assay [7] can be described thus: growth inhibition of DIPG cells – cell-based, MIPE5.0 library, qHTS (AID 1347068; cut-off not given, nearly all actives have IC50 up to about 30 µM;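 as to IC50: cells exposed to compound for 48 hours before viability readout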). The conditions noted are these: SU-DIPG-XXV viability.
Assay [8] in a line: viability loss with induced miR-34 in A549 – imaging, A549 dox-inducible miR-34, nuclei and caspase counts, primary screen (AID 1347080;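 active = compounds whose cell count with miR-34 switched on is under 0.7 times the count with it off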). The conditions noted are these: A549 miR-34 inducible, Hoechst nuclei count, 48 h.
The nature of assay [9]: MELAS cybrid and Rieske KO viability enhancers – cell-based, MELAS cybrids, Rieske KO mouse fibroblasts, CellTiter-Glo, primary screen (AID 1508586;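 active = mean z-score across replicates of 1.96 or higher in either the MELAS or the Rieske mutant cell line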;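 also: z relative to plate mean and SD of compound and empty wells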). The conditions noted are these: low glucose.
A short description of assay [10]: viability loss in pontine glioma line – cell-based, JHH-DIPG-1, MIPE4.0, CellTiter-Glo, qHTS, dose response (AID 1347062; cut-off not given, nearly all actives have AC50 up to about 27 µM). The conditions noted are these: JHH-DIPG-1 viability, CellTiter-Glo ATP luminescence.
The nature of assay [11]: compounds altering HSF1 focus formation in cells – imaging, Selleck Cancer Library (AID 1347162; in the data active = plate-normalised HSF1 focus index below about 0.46). Particulars: human cells, HSF1 nuclear foci imaging, at 10 µM; SSMD: measured here: HSF1 foci SSMD mean; cell count: measured here: cell number; plate-normalised HSF1 focus index: stronger effect = lower value.
Assay [12] can be described thus: drug combination growth inhibition, ovarian cancer – cell-based, oncology-focused library, rucaparib conditional, profiling panel (AID 1508598). Particulars: patient-derived ovarian cancer cells, CellTiter-Glo viability, 144 h, stronger effect = lower value.
The mark [13] stands for this setting: stronger effect = lower value, cell number ratio, induced over uninduced.
The mark [14] stands for this setting: measured here: relative caspase fold change +Dox/-Dox.
Where [15] appears, read: measured here: total cells with miR-34 induction, stronger effect = lower value.
[16] abbreviates: measured here: total cells without miR-34 induction.
Setting [17] is: MELAS cybrid survival, CellTiter-Glo 48 h, stronger effect = higher value.
Setting [18] is: Rieske KO mouse fibroblast survival, CellTiter-Glo 72 h.

As to `Cc1cc(Nc2cc(CN3CCOCC3)c3nc(C)c(Cc4ccc(Cl)cc4F)n3n2)n[nH]1`, the AC50 in [1] was 1.32 µM (active); in assay [2], 11.8 µM (active); in assay [3], 10.5 µM (active); in assay [4], 1.18 µM (active); in assay [5], 23.5 µM (active); in [6] it was 3.32 µM (active). Also, the IC50 in assay [7] was 8.33 µM (active). Moreover, the figures for the fold change in assay [8] (setting [13]) and in assay [8] (setting [14]) were 1.46 (inactive) and 0.647, respectively. In addition, the cell count is 1440 in assay [8] (setting [15]) and 982 in assay [8] (setting [16]). Moreover, the results for the z-score in assay [9] (setting [17]) and in assay [9] (setting [18]) were -0.366 (inactive) and -1.27, respectively.
Turning to `O[C@@H](COc1cccc2ncccc12)CN1CCN(C2c3ccccc3[C@@H]3[C@H](c4ccccc42)C3(F)F)CC1` (some centres undefined), the AC50 in [1] is 20.9 µM (active); in assay [2], 16.6 µM (active); in assay [3], 23.5 µM (active); in [4], 13.2 µM (active); in [6], 23.5 µM (active). Moreover, in assay [7], the IC50 is 18.6 µM (active).
For `CC1(C)CNc2cc(NC(=O)c3cccnc3NCc3ccncc3)ccc21`, the AC50 in assay [1] was 20.9 µM (active); in [4], 16.6 µM (active). The outcome in [10] and in assay [7] was inactive. In addition, the fold change in [8] (setting [13]) was 0.978 (inactive); in [8] (setting [14]) it was 0.926. Moreover, the results for the cell count in [8] (setting [15]), in assay [8] (setting [16]) and in assay [11] were 7470, 7630 and 7450, respectively. This compound also displayed an SSMD in assay [11] of 2.51. Moreover, the plate-normalised HSF1 focus index in [11] is 1.16 (inactive). Moreover, the z-score in assay [9] (setting [17]) was -0.604 (inactive); in assay [9] (setting [18]), 0.896. Also, the viability in assay [12] (at 0.000305 µM, OCI-C5x cells, with rucaparib 10 µM, 100% = cells with rucaparib alone) was 121% (inactive); in assay [12] (at 0.000305 µM, OCI-C5x cells, without rucaparib) it was 126% (inactive); in assay [12] (at 0.000305 µM, OCI-P5x cells, with rucaparib 20 µM, 100% = cells with rucaparib alone), 128% (inactive); in assay [12] (at 0.000305 µM, OCI-P5x cells, without rucaparib), 103% (inactive); in [12] (at 0.00122 µM, OCI-C5x cells, with rucaparib 10 µM, 100% = cells with rucaparib alone), 114% (inactive); in assay [12] (at 0.00122 µM, OCI-C5x cells, without rucaparib), 128% (inactive). The viability in [12] (at 0.00122 µM, OCI-P5x cells, with rucaparib 20 µM, 100% = cells with rucaparib alone) is 134% (inactive); in [12] (at 0.00122 µM, OCI-P5x cells, without rucaparib) it was 102% (inactive); in [12] (at 0.00488 µM, OCI-C5x cells, with rucaparib 10 µM, 100% = cells with rucaparib alone) it was 112% (inactive); in assay [12] (at 0.00488 µM, OCI-C5x cells, without rucaparib), 122% (inactive); in assay [12] (at 0.00488 µM, OCI-P5x cells, with rucaparib 20 µM, 100% = cells with rucaparib alone), 135% (inactive); in assay [12] (at 0.00488 µM, OCI-P5x cells, without rucaparib), 104% (inactive). The viability is 121% (inactive) in [12] (at 0.0195 µM, OCI-C5x cells, with rucaparib 10 µM, 100% = cells with rucaparib alone); 128% (inactive) in assay [12] (at 0.0195 µM, OCI-C5x cells, without rucaparib); 140% (inactive) in [12] (at 0.0195 µM, OCI-P5x cells, with rucaparib 20 µM, 100% = cells with rucaparib alone); 105% (inactive) in assay [12] (at 0.0195 µM, OCI-P5x cells, without rucaparib); 119% (inactive) in assay [12] (at 0.0781 µM, OCI-C5x cells, with rucaparib 10 µM, 100% = cells with rucaparib alone); 141% (inactive) in assay [12] (at 0.0781 µM, OCI-C5x cells, without rucaparib). Moreover, the viability in assay [12] (at 0.0781 µM, OCI-P5x cells, with rucaparib 20 µM, 100% = cells with rucaparib alone) was 138% (inactive); in assay [12] (at 0.0781 µM, OCI-P5x cells, without rucaparib) it was 108% (inactive); in assay [12] (at 0.313 µM, OCI-C5x cells, with rucaparib 10 µM, 100% = cells with rucaparib alone), 122% (inactive); in [12] (at 0.313 µM, OCI-C5x cells, without rucaparib), 126% (inactive); in assay [12] (at 0.313 µM, OCI-P5x cells, with rucaparib 20 µM, 100% = cells with rucaparib alone), 142% (inactive); in assay [12] (at 0.313 µM, OCI-P5x cells, without rucaparib), 107% (inactive). The viability is 135% (inactive) in assay [12] (at 1.25 µM, OCI-C5x cells, with rucaparib 10 µM, 100% = cells with rucaparib alone); 146% (inactive) in [12] (at 1.25 µM, OCI-C5x cells, without rucaparib); 145% (inactive) in [12] (at 1.25 µM, OCI-P5x cells, with rucaparib 20 µM, 100% = cells with rucaparib alone); 98.9% (active) in [12] (at 1.25 µM, OCI-P5x cells, without rucaparib); 137% (inactive) in assay [12] (at 5 µM, OCI-C5x cells, with rucaparib 10 µM, 100% = cells with rucaparib alone); 148% (inactive) in [12] (at 5 µM, OCI-C5x cells, without rucaparib). Besides, the viability in assay [12] (at 5 µM, OCI-P5x cells, with rucaparib 20 µM, 100% = cells with rucaparib alone) is 131% (inactive); in [12] (at 5 µM, OCI-P5x cells, without rucaparib), 94.6% (active).
